According to PubChem BioAssay (EPA / NIEHS):
“And” between values parts separate entries of the source, which are not always exact repeats. Identical values can stand only once. Results filed as inconclusive are left out. A structure can be active in one record and inactive in another. The source made the active and inactive calls. How the source made its calls, unless noted: active means hit-call score of the fitted dose curve at least 0.9, where 1 is the maximum; inactive means score below 0.9.

What was measured:
[1] = molecular target: Nuclear respiratory factor 1 (Homo sapiens) (UniProt Q16656); assay: ATG_NRF1_CIS: Attagene CIS-FACTORIAL HepG2 Assay for human Nuclear Respiratory Factor 1 (NRF1) Orphan Gene (AID 2282987); conditions: HepG2 NRF1 cis-element reporter, Attagene multiplex; actives raise or lower the signal
Nuclear respiratory factor 1 (Homo sapiens), sequence (Q16656 whole entry, looked up): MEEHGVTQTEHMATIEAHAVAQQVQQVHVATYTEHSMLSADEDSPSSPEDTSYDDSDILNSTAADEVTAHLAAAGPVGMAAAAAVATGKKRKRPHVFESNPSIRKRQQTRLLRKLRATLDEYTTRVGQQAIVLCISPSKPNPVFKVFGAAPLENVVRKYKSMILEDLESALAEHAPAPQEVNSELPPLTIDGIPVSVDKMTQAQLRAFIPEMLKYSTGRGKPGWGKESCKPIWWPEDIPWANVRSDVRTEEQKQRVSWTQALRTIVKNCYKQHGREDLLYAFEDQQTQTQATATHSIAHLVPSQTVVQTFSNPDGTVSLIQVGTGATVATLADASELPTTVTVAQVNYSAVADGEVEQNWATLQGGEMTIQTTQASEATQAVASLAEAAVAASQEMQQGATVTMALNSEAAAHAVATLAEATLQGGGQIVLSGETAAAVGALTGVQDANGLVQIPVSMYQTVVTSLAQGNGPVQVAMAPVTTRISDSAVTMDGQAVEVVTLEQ
In short: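 Reporter mRNA induction or loss in HepG2 cells after 24 h dosing; cis-regulated reporter constructs report endogenous transcription-factor activity. Quantified by RT-PCR/capillary electrophoresis fluorescence, DMSO-referenced.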

[2] = ATG_NFI_CIS: Attagene CIS-FACTORIAL HepG2 Assay for human Nuclear Factor I (NFI) (AID 2282989); conditions: HepG2 cis-regulatory reporter, NFI response element transcription; actives raise or lower the signal
In short: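 Read-out: reporter mRNA via RT-PCR plus capillary electrophoresis with fluorescence detection. Transiently transfected HepG2 (endogenous TF activity on cis promoters), 24 h compound exposure; gain or loss of signal fitted against DMSO.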

[3] = molecular target: Myc proto-oncogene protein (Homo sapiens) (UniProt P01106); assay: ATG_Myc_CIS: Attagene CIS-FACTORIAL HepG2 Assay for human Myelocytomatosis (Myc) Proto-Oncogene Transcription Factor (AID 2282990); conditions: HepG2, Attagene cis-reporter transcription factor activity; actives raise or lower the signal
Myc proto-oncogene protein (Homo sapiens), sequence (P01106 whole entry, looked up): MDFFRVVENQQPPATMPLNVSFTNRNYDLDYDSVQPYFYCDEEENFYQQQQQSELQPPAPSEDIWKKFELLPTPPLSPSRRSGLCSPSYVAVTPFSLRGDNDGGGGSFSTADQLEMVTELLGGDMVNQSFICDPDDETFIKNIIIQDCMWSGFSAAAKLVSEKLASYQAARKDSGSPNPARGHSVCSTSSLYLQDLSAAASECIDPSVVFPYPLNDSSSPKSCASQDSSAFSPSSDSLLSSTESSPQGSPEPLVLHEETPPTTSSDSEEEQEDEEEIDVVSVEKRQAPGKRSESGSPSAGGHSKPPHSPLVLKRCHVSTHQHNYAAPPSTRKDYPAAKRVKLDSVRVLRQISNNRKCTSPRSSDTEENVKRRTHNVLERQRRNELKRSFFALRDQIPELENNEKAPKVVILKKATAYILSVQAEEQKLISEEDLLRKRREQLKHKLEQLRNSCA
In short: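 Transiently transfected HepG2 cells bearing cis-promoter reporter units for endogenous transcription factors; 24 h exposure. Reporter mRNA measured by RT-PCR, 6-FAM primer extension, HpaI cut and capillary electrophoresis; bidirectional fit relative to DMSO.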

[4] = ATG_NRF2_ARE_CIS: Attagene CIS-FACTORIAL HepG2 Assay for human Nuclear Factor Erythroid 2 Related Factor 2 (NFR2) response to Antioxidant Response Elements (ARE) (AID 2282992); conditions: HepG2 Attagene ARE/NRF2 reporter, transcription factor activity; actives raise or lower the signal;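 on AC50: reporter mRNA level measured by RT-PCR and capillary electrophoresis fluorescence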
In short: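 Multiplexed reporter mRNA profiling in HepG2 after a 24 h chemical exposure. Curves fitted in both directions relative to DMSO negative control.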

[5] = ATG_Oct_MLP_CIS: Attagene CIS-FACTORIAL HepG2 Assay for human Octamer-Binding Transcription Factor (Oct) (AID 2282993); conditions: HepG2 Attagene cis-factorial Oct reporter, mRNA; actives raise or lower the signal
In short: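 Read-out: reporter mRNA via RT-PCR plus capillary electrophoresis of 6-FAM-labelled fragments. Transiently transfected HepG2, 24 h exposure, endogenous TF activity on cis elements. Gain or loss of signal fitted relative to DMSO.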

[6] = BSK_3C_uPAR: BioMAP Diversity Plus: 3C Assay for Urokinase-type plasminogen activator receptor (uPAR) Biomarker Activity (AID 2282998); conditions: BioMAP 3C HUVEC, uPAR biomarker ELISA; actives raise or lower the signal
In short: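 HUVEC primary cells; 24 h post-dose; uPAR by ELISA; gain or loss of signal fitted bidirectionally vs DMSO baseline.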

[7] = BSK_3C_VCAM1: BioMAP Diversity Plus: 3C Assay for Vascular cell adhesion molecule 1 (VCAM1) Biomarker Activity (AID 2282999); conditions: BioMAP 3C HUVEC, VCAM1 ELISA, cytokine-stimulated; actives raise or lower the signal
In short: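 Human umbilical vein endothelial cells (3C system), biomarker read by ELISA 24 h after dosing; bidirectional fit against DMSO baseline. Cytotoxicity tracked by SRB total-protein staining in parallel cultures at biomarker time.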

[8] = BSK_4H_Eotaxin3: BioMAP Diversity Plus: 4H Assay for Eotaxin 3 Biomarker Activity (AID 2283000); conditions: primary human endothelial cells (HUVEC); actives raise or lower the signal
In short: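 Eotaxin-3 (CCL26) levels were measured by ELISA in HUVEC primary cultures 24 h post-dosing. Gain or loss of signal was fitted in both directions, with DMSO serving as baseline and negative control.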

[9] = read-out: Intercellular Adhesion Molecule 1 (ICAM1), ICAM1 (gene 3383); assay: BSK_3C_ICAM1: BioMAP Diversity Plus: 3C Assay for Intercellular Adhesion Molecule 1 (ICAM1) Biomarker Activity (AID 2283003); conditions: primary human endothelial cells (HUVEC); actives raise or lower the signal
In short: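 Human vascular endothelial primary cells, 3C conditions, 24 h treatment. ICAM-1 by ELISA.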

[10] = molecular target: human Retinoic Acid Receptor beta (RARb), RARB (gene 5915) (UniProt P10826); assay: ATG_RARb_TRANS: Attagene TRANS-FACTORIAL HepG2 Assay for human Retinoic Acid Receptor beta (AID 2283004; active means hit-call score of the fitted dose curve at least 0.9, where 1 is the maximum)
human Retinoic Acid Receptor beta (RARb), RARB (gene 5915), sequence (P10826 whole entry, looked up, the tested form may be a part): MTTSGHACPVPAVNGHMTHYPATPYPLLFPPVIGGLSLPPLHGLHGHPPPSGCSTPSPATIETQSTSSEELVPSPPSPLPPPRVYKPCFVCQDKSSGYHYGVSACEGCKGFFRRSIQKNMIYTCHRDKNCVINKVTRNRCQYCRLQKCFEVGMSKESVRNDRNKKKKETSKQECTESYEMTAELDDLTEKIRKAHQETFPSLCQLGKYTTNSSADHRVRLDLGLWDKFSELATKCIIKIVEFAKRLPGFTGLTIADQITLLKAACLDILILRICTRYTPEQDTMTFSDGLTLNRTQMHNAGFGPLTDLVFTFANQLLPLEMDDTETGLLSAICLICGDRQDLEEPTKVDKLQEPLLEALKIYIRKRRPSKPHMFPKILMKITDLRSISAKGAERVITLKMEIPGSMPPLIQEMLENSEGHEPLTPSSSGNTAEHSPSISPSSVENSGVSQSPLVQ
In short: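 HepG2 cells were transiently transfected with GAL4-UAS reporter units that report activity of exogenous chimeric NR-Gal4 proteins, then exposed to compound for 24 h. Reporter mRNA was quantified by RT-PCR with capillary electrophoresis fluorescence, as gain of signal over DMSO.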

[11] = molecular target: Retinoic acid receptor alpha (Homo sapiens) (UniProt P10276); assay: ATG_RARa_TRANS: Attagene TRANS-FACTORIAL HepG2 Assay for human Retinoic Acid Receptor alpha (RARa) (AID 2283005; active means hit-call score of the fitted dose curve at least 0.9, where 1 is the maximum;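 on AC50: potency for increased reporter signal meaning RARa activation over DMSO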)
Retinoic acid receptor alpha (Homo sapiens), sequence (P10276 whole entry, looked up, the tested form may be a part): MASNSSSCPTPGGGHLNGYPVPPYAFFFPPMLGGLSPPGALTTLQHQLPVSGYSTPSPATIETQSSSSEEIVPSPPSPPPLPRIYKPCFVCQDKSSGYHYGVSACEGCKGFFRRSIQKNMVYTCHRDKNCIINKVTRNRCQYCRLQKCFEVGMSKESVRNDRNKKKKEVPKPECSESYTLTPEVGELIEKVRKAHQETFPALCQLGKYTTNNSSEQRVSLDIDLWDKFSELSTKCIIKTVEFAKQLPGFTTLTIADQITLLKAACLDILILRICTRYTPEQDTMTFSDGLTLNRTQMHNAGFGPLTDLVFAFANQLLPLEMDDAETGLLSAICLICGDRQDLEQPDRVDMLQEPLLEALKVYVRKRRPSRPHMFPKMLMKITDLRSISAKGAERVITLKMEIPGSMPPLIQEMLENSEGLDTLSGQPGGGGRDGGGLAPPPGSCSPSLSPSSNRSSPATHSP
In short: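 HepG2 transiently transfected with multiplex GAL4-UAS reporter units including a human RARa–GAL4 chimera; 24 h compound exposure. Reporter mRNA quantified by RT-PCR, 6-FAM labeling and capillary electrophoresis; gain of signal versus DMSO.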

[12] = molecular target: Peroxisome proliferator-activated receptor gamma (Homo sapiens) (UniProt P37231); assay: ATG_PPARg_TRANS: Attagene TRANS-FACTORIAL HepG2 Assay for human Peroxisome Proliferator-activated Receptor-gamma (PPARg) (AID 2283007; active means hit-call score of the fitted dose curve at least 0.9, where 1 is the maximum)
Peroxisome proliferator-activated receptor gamma (Homo sapiens), sequence (P37231 whole entry, looked up, the tested form may be a part): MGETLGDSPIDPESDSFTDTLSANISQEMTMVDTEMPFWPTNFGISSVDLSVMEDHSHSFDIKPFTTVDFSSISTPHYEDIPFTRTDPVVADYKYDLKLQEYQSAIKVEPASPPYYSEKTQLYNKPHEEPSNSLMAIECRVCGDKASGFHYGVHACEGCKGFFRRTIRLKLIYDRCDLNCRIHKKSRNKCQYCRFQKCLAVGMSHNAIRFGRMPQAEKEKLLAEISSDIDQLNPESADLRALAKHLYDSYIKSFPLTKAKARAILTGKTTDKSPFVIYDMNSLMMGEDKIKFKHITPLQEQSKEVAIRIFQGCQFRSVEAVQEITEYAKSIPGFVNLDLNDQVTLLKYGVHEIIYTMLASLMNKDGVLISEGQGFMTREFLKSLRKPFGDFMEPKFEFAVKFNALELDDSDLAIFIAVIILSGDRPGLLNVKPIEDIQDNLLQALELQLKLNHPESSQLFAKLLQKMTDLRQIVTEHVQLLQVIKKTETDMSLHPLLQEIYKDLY
In short: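 Chimeric NR-Gal4 transactivation is measured in transiently transfected HepG2 cells by reporter mRNA induction at 24 h. Detection uses RT-PCR with fluorescent labelling and capillary electrophoresis; DMSO defines baseline.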

[13] = molecular target: Nuclear receptor subfamily 1 group I member 2 (Homo sapiens) (UniProt O75469); assay: ATG_PXR_TRANS: Attagene TRANS-FACTORIAL HepG2 Assay for human Pregnane X Receptor (PXR) (AID 2283008; active means hit-call score of the fitted dose curve at least 0.9, where 1 is the maximum)
Nuclear receptor subfamily 1 group I member 2 (Homo sapiens), sequence (O75469 whole entry, looked up, the tested form may be a part): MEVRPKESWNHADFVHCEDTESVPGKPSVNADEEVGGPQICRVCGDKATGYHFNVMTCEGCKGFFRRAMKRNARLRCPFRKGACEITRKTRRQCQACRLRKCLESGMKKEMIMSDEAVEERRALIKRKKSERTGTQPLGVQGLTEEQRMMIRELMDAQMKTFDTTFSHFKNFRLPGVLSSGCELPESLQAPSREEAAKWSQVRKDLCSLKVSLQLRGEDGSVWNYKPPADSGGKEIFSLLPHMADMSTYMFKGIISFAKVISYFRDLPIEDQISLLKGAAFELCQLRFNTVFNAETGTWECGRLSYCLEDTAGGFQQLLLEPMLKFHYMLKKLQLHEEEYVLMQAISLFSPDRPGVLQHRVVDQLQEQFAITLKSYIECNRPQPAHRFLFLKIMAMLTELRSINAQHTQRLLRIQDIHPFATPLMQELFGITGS
In short: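 Measures mRNA induction of a GAL4-UAS-driven reporter in human HepG2 cells transiently expressing PXR fused to Gal4, following 24 h treatment. DMSO served as negative control and baseline.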

[14] = molecular target: Cellular tumor antigen p53 (Homo sapiens) (UniProt P04637); assay: ATG_p53_CIS: Attagene CIS-FACTORIAL HepG2 Assay for human p53 Transcription Factor (AID 2282994); conditions: HepG2 p53 cis-element reporter, Attagene mRNA; actives raise or lower the signal
Cellular tumor antigen p53 (Homo sapiens), sequence (P04637 whole entry, looked up): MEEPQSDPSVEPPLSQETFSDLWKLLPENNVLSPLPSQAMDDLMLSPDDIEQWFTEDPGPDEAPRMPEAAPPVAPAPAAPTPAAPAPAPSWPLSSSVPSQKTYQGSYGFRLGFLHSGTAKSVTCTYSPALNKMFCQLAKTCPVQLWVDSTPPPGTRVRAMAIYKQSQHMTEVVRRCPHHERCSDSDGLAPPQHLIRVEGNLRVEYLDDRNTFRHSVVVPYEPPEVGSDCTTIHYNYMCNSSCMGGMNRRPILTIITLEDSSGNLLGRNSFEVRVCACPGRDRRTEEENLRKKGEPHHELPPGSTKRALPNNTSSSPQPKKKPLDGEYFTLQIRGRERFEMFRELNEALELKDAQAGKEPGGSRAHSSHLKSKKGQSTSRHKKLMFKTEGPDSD
In short: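 Multiplexed reporter mRNA assay in human HepG2 liver cells; cis-regulated units report endogenous factor activity. Values come from bidirectional curve fitting against DMSO negative control after 24 h treatment.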

[15] = molecular target: human Peroxisome Proliferator-activated Receptor alpha (PPARa), PPARA (gene 5465) (UniProt Q07869); assay: ATG_PPARa_TRANS: Attagene TRANS-FACTORIAL HepG2 Assay for human Peroxisome Proliferator-activated Receptor alpha (PPARa) (AID 2283001; active means hit-call score of the fitted dose curve at least 0.9, where 1 is the maximum)
human Peroxisome Proliferator-activated Receptor alpha (PPARa), PPARA (gene 5465), sequence (Q07869 whole entry, looked up, the tested form may be a part): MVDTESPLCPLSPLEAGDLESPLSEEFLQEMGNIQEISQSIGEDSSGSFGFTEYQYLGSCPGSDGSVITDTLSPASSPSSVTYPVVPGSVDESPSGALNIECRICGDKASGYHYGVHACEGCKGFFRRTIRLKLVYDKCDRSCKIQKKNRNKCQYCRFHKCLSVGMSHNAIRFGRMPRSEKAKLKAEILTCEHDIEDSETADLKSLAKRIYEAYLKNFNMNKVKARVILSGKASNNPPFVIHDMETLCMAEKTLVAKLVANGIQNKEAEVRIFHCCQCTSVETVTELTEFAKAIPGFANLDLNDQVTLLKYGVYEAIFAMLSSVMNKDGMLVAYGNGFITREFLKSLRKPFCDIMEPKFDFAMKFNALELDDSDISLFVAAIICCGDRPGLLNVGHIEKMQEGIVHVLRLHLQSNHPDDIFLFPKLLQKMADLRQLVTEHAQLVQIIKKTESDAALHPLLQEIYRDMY
In short: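 Measures transcriptional activity of an exogenous chimeric PPARa-Gal4 protein in transiently transfected HepG2 cells after 24 h dosing. Reporter mRNA quantified via RT-PCR and capillary electrophoresis; DMSO served as negative control.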

[16] = BSK_3C_Proliferation: Cell Proliferation Assessment in the BioMAP Diversity Plus: 3C Assay (AID 2283006); conditions: primary human endothelial cells (HUVEC);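 on AC50: potency may reflect either rise or fall in cell number versus DMSO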
In short: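 Proliferation of human vascular endothelial primary cells after 48 h dosing, quantified as SRB-stained protein at 560 nm relative to DMSO.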

[17] = molecular target: human Retinoic Acid Receptor gamma (RARg), RARG (gene 5916) (UniProt P13631); assay: ATG_RARg_TRANS: Attagene TRANS-FACTORIAL HepG2 Assay for human Retinoic Acid Receptor gamma (RARg) (AID 2283009; active means hit-call score of the fitted dose curve at least 0.9, where 1 is the maximum)
human Retinoic Acid Receptor gamma (RARg), RARG (gene 5916), sequence (P13631 whole entry, looked up, the tested form may be a part): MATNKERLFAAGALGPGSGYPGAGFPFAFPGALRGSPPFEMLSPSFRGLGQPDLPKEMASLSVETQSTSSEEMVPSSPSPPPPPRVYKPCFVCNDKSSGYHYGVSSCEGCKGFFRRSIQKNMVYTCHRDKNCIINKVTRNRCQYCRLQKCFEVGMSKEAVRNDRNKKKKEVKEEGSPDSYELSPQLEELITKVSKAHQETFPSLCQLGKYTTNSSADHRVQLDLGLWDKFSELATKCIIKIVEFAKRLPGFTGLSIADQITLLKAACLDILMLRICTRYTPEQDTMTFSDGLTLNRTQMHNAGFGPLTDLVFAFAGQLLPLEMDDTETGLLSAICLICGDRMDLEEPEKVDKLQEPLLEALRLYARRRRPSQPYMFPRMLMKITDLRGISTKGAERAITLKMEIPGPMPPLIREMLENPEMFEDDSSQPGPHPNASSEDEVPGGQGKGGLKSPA
In short: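 HepG2, RARg-GAL4 TRANS system, 24 h exposure; reporter mRNA by RT-PCR + CE fluorescence; increase over DMSO.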

[18] = ATG_NF_kB_CIS: Attagene CIS-FACTORIAL HepG2 Assay for human Nuclear Factor Kappa B (NF-kB) (AID 2282991); conditions: HepG2 Attagene cis-factorial NF-kB reporter mRNA; actives raise or lower the signal
In short: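 DMSO served as negative control and baseline for bidirectional curve fitting. Transiently transfected HepG2 cells were dosed for 24 h, then reporter transcripts were measured by RT-PCR with capillary electrophoresis detection.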

[19] = molecular target: human Peroxisome Proliferator-activated Receptor delta (PPARd), PPARD (gene 5467) (UniProt Q03181); assay: ATG_PPARd_TRANS: Attagene TRANS-FACTORIAL HepG2 Assay for human Peroxisome Proliferator-activated Receptor delta (PPARd) (AID 2283002; active means hit-call score of the fitted dose curve at least 0.9, where 1 is the maximum)
human Peroxisome Proliferator-activated Receptor delta (PPARd), PPARD (gene 5467), sequence (Q03181 whole entry, looked up, the tested form may be a part): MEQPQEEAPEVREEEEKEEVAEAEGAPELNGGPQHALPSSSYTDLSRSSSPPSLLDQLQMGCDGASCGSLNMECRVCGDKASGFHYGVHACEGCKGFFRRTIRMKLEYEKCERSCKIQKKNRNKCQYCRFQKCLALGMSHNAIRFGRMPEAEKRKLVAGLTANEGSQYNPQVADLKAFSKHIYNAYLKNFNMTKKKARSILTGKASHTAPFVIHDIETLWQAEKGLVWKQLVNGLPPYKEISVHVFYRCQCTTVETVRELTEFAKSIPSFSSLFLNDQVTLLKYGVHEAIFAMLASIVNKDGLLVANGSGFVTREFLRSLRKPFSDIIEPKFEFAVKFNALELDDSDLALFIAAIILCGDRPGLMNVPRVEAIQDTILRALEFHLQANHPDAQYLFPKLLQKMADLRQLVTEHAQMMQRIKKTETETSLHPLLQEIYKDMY
In short: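 HepG2 cells transiently transfected with GAL4-UAS multiplexed reporter units driven by exogenous chimeric NR-GAL4 proteins; 24 h compound exposure. Reporter mRNA measured by RT-PCR, 6-FAM primer extension, HpaI digestion and capillary electrophoresis; gain of signal fitted relative to DMSO.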

[20] = BSK_3C_TissueFactor: BioMAP Diversity Plus: 3C Assay for Tissue Factor Biomarker Activity (AID 2282997); conditions: BioMAP 3C HUVEC, tissue factor biomarker readout; actives raise or lower the signal
In short: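 HUVEC were treated 24 h, then surface tissue factor measured by ELISA and fitted bidirectionally against DMSO. Parallel SRB total-protein staining assessed overt cytotoxicity at the same time point.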

Measured: AC50

CCOP(=O)(SC(C)CC)N1CCSC1=O (centres undefined)
not listed: [14] | [15] | [16] | [17] | [18] | [19] | [20]
inactive: all other assays above

CSc1nc(NC(C)C)nc(NC(C)C)n1
active: [4] 10 µM | [12] 47.6 µM | [13] 18.4 µM
not listed: [18] | [19] | [20]
inactive: all other assays above

CCCCOC(=O)c1ccccc1C(=O)O
not listed: [10] | [11] | [12] | [13] | [16] | [17] | [20]
inactive: all other assays above

C#CCC1=C(C)C(OC(=O)C2C(C=C(C)C)C2(C)C)CC1=O (centres undefined)
active: [2] 80 µM | [3] 68.1 µM | [4] 13.2 µM | [5] 44.5 µM | [14] 80.1 µM | [16] 28.8 µM | [13] 3.12 µM
not listed: [12] | [18] | [20]
inactive: all other assays above

FC(F)C(F)(F)OCC(Cn1cncn1)c1ccc(Cl)cc1Cl (centres undefined)
active: [1] 39.5 µM | [4] 35.9 µM | [5] 46.5 µM | [6] 36.7 µM | [8] 28.4 µM | [11] 13.2 µM | [16] 20 µM
not listed: [15] | [20]
inactive: all other assays above

CCOP(=S)(OCC)Oc1ccc([N+](=O)[O-])cc1
active: [4] 23.5 µM | [5] 50 µM | [12] 28.8 µM | [13] 19.9 µM
not listed: [10] | [11] | [15] | [16] | [17]
inactive: all other assays above

CCOP(=O)(OCC)Oc1cc(C)nc(C(C)C)n1
not listed: [10] | [11] | [12] | [13] | [15] | [16] | [17] | [18]
inactive: all other assays above

CCOP(=S)(Oc1cnc(C(C)(C)C)nc1)OC(C)C (centres undefined)
active: [18] 22.4 µM | [4] 14.1 µM | [5] 2.06 µM | [20] 31.9 µM | [6] 36.2 µM | [7] 36.8 µM | [8] 31.9 µM
not listed: [10] | [12] | [15] | [16]
inactive: all other assays above

CCc1cccc(CC)c1N(COC)C(=O)CCl
active: [3] 2.68 µM | [4] 3.31 µM | [5] 3.21 µM | [7] 31.4 µM | [8] 22.4 µM | [16] 28.5 µM | [12] 1.79 µM
not listed: [10] | [11] | [14] | [15] | [20]
inactive: all other assays above

O=[N+]([O-])c1cc(C(F)(F)F)c(Cl)c([N+](=O)[O-])c1Nc1ncc(C(F)(F)F)cc1Cl
inactive: [1] | [3] | [18] | [4] | [5] | [15] | [19] | [10] | [11] | [13] | [17]
active: [1] 21.5 µM | [18] 11.9 µM | [4] 2.7 µM | [20] 1.16 µM and 2.68 µM | [6] 1.05 µM and 3.18 µM | [7] 1.46 µM and 2.82 µM | [8] 1.39 µM and 3.07 µM | [9] 3.09 µM and 3.8 µM | [13] 2.86 µM

CN(C)NC(=O)CCC(=O)O
not listed: [10] | [12] | [13] | [17]
inactive: all other assays above

CCOP(=O)(NC(C)C)Oc1ccc(SC)c(C)c1 (centres undefined)
active: [4] 5.22 µM | [5] 11.2 µM
not listed: [12] | [15] | [16]
inactive: all other assays above

Nc1c(Cl)cc([N+](=O)[O-])cc1Cl
active: [2] 50 µM | [18] 59.5 µM | [4] 41.1 µM | [5] 50 µM
not listed: [12] | [14] | [15] | [16] | [17] | [20]
inactive: all other assays above

N#CSCSC#N
active: [20] 5.49 µM | [6] 5.93 µM | [7] 8.79 µM | [8] 6.94 µM | [9] 8.09 µM
not listed: [2] | [16]
inactive: all other assays above

CCNc1nc(Cl)nc(NC(C)(C)C#N)n1
not listed: [10] | [11] | [13] | [16] | [17] | [18] | [20]
inactive: all other assays above
